Where “and” joins values, the source holds several entries; their conditions need not be identical. Identical values can stand only once. This is part of a sample that, as a whole, favours compounds with a hit. Of some 83,000 tested, about 20% had one in any assay.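 Growth was measured after 48 h exposure to one concentration of compound in 96-well plates. Values under 10 count as active.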 Unmarked numbers belong to inactive results. Calls of active or inactive are those of the source.

Among the test systems are DU-145 prostate; K-562 leukemia; MALME-3M melanoma; MDA-MB-231 breast; RXF 393 renal; SF-268 CNS; SF-295 CNS; SF-539 CNS; UACC-257 melanoma; M14 melanoma.
Common to all, as to test: NCI-60 one-dose screen, 48 h (100 = growth as untreated, 0 = no growth, -100 = all killed)
What all share (conditions): 10 µM unless noted

For the molecule `COc1ccc(C2=C(CN)C(O)NC(=NCC(=O)c3ccc4ccccc4c3)N2)cc1` (stereo not given), the growth was 107% in the test on DU-145 prostate; 102% in the test on K-562 leukemia; 101% with MALME-3M melanoma; 103% in the test with MDA-MB-231 breast; 112% with RXF 393 renal; 94.1% in the test on SF-268 CNS. Moreover, the growth in the test with SF-295 CNS is 98.4%; in the test on SF-539 CNS, 90.8%; in the test with UACC-257 melanoma, 91.3%; with M14 melanoma it was 95.1%.
`O=C1C(N2CCOCC2)=C(I)C(=O)c2ncccc21`: the growth in the test on DU-145 prostate is 84.8%; in the test on K-562 leukemia it was 4.52% (active); in the test on MALME-3M melanoma, 87.3%; in the test on MDA-MB-231 breast, 87.1%; in the test on RXF 393 renal, 72.6%; in the test with SF-268 CNS, 71.5%. The growth is 97.3% in the test on SF-295 CNS, 82.7% in the test with SF-539 CNS, 85% with UACC-257 melanoma and 87.1% with M14 melanoma.
In the case of `CCCCCCCCCCCCC[C@H](O)C[C@H](O)[C@H](C)N`, the growth is 96.9% [1.25 µM] with DU-145 prostate; 102% [1.25 µM] in the test on K-562 leukemia; 132% [1.25 µM] with MALME-3M melanoma; 90% [1.25 µM] with MDA-MB-231 breast; 8.68% [1.25 µM] (active) with RXF 393 renal; 115% [1.25 µM] with SF-268 CNS. For the same molecule, the growth in the test with SF-295 CNS was 108% [1.25 µM]; in the test on SF-539 CNS, 100% [1.25 µM]; in the test with UACC-257 melanoma, 113% [1.25 µM]; with M14 melanoma, 95.9% [1.25 µM].
On to `COC(=O)[C@H]1Cc2c([nH]c3ccccc23)[C@@H](c2cccs2)N1`, for which the growth in the test on DU-145 prostate is 106%; with K-562 leukemia, 104%; in the test with MALME-3M melanoma it was 97.6%; in the test on MDA-MB-231 breast, 95.1%; with RXF 393 renal it was 107%; with SF-268 CNS, 98.9%. In addition, the growth in the test on SF-295 CNS is 100%; in the test with SF-539 CNS it was 93.1%; with UACC-257 melanoma, 105%; in the test with M14 melanoma it was 107%.
For the molecule `O=C(NNc1ccccc1)c1ccccc1`, the growth with DU-145 prostate is 98.1% and 71.3%; with K-562 leukemia it was 18% and 19.8%; in the test with MALME-3M melanoma, 99.2%; with MDA-MB-231 breast, 70.6% and 53.6%; in the test with RXF 393 renal, 123%; with SF-268 CNS, 78.9% and 58.7%. The growth was 64.5% in the test on SF-295 CNS; 95.1% and 96.7% in the test with SF-539 CNS; 56.8% and 81.2% with UACC-257 melanoma; 53.9% and 38.5% in the test with M14 melanoma.
Turning to `O=C(N/N=C/c1ccc(O)cc1O)c1cccc(Nc2ccnc(C(F)(F)F)c2)c1`, the growth with DU-145 prostate is 17.7%; in the test with K-562 leukemia, 21.6%; with MALME-3M melanoma, 2.77% (active); with MDA-MB-231 breast, 41.3%; in the test on RXF 393 renal, 44.9%; with SF-268 CNS, 11.8%. Also, the growth is 20.4% in the test on SF-295 CNS, 8.62% (active) in the test with SF-539 CNS, 36.3% in the test with UACC-257 melanoma and -1.76% (active) with M14 melanoma.
On to `Nc1[nH]nc(Nc2ccccc2)c1-c1nc2ccccc2s1`, for which the growth was 27.8% in the test on DU-145 prostate; 4.83% (active) in the test on K-562 leukemia; 83.4% in the test on MALME-3M melanoma; -17% (active) in the test with MDA-MB-231 breast; 36.3% with RXF 393 renal; 31% in the test with SF-268 CNS. Also, the growth is 28.6% in the test on SF-295 CNS, 55.1% with SF-539 CNS, 50.6% with UACC-257 melanoma and 6.41% (active) in the test on M14 melanoma.
With `COc1ccc(/C(C)=C(\c2ccc(OCCN3CCOCC3)cc2)c2ccc(OC(=O)C3CCCCC3)cc2)cc1`, the growth with DU-145 prostate was 95.7%; with K-562 leukemia, 89.2%; in the test on MALME-3M melanoma, 97.7%; in the test on MDA-MB-231 breast, 111%; in the test with RXF 393 renal, 121%; with SF-268 CNS it was 101%. The growth in the test on SF-295 CNS is 103%; with SF-539 CNS it was 94.7%; in the test with UACC-257 melanoma, 112%; in the test on M14 melanoma it was 102%.
For `COc1cc2ncnc(Nc3ccc(F)c(Cl)c3)c2cc1OCC(=O)N1CCCCC1`, the growth in the test with DU-145 prostate was 53.8%; with K-562 leukemia, 73.6%; in the test with MALME-3M melanoma, 99.1%; in the test on MDA-MB-231 breast, 105%; in the test on RXF 393 renal it was 84.8%; with SF-268 CNS, 80%. For the same molecule, the growth with SF-295 CNS was 92.1%; with SF-539 CNS it was 104%; with UACC-257 melanoma it was 101%; with M14 melanoma, 85.5%.
In the case of `O=C(Cc1ccc(F)cc1)c1ccccc1`, the growth was 127% in the test on DU-145 prostate; 100% in the test on K-562 leukemia; 107% in the test with MALME-3M melanoma; 111% in the test on MDA-MB-231 breast; 118% with RXF 393 renal; 113% in the test on SF-268 CNS. The growth was 117% in the test with SF-295 CNS, 113% in the test on SF-539 CNS, 114% with UACC-257 melanoma and 105% in the test with M14 melanoma.
Turning to `O=C(Nc1ccccc1C(=O)N/N=C(\c1ccccc1)c1ccccn1)c1ccccc1`, the growth was 14.1% in the test with DU-145 prostate; 12.5% with K-562 leukemia; 35.1% in the test with MALME-3M melanoma; 22.5% with MDA-MB-231 breast; 21.4% in the test on RXF 393 renal; 15.5% with SF-268 CNS. Besides, the growth in the test with SF-295 CNS was 17.9%; in the test with SF-539 CNS, 8.36% (active); in the test on UACC-257 melanoma, -10.4% (active); in the test on M14 melanoma, -12.9% (active).
In the case of `NS(=O)(=O)c1ccc(C(=O)N=Nc2c(O)[nH]c3c(F)cccc23)cc1`, the growth in the test on DU-145 prostate is 113%; in the test on K-562 leukemia it was 107%; with MALME-3M melanoma it was 95.9%; in the test on MDA-MB-231 breast, 106%; in the test on RXF 393 renal, 97.3%; with SF-268 CNS, 107%. Besides, the growth in the test with SF-295 CNS was 103%; with SF-539 CNS, 94.8%; with UACC-257 melanoma, 103%; in the test with M14 melanoma it was 101%.

Source of the values: PubChem BioAssay (NCI).
